From PubChem BioAssay come the findings set out here.

The structures appear in SMILES notation. Inconclusive results are not listed. The source made the active and inactive calls. Unless noted, the limit is not given here; nearly all actives have AC50 up to about 26 µM.

The nature of test [1]: liver-stage malaria parasite growth inhibition, primary screen, cell-based, HepG2, luciferase luminescence, HepG2 viability (AID 624349; in the data active = parasite load remaining mostly below about 12%, no sharp cut-off; inactive = mostly above about 10%;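 also: 100% = mean of DMSO negative control wells on the same plate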). To be noted: P. berghei liver stage in HepG2, luciferase luminescence, concentration not given here; parasite load remaining: stronger effect = lower value; viability: measured here: HepG2 viability without parasites.
For test [2], the system named is Aerobactin synthetase IucA (Klebsiella pneumoniae). Put plainly: IucA aerobactin synthetase inhibitors, biochemical, Tocris library, absorbance (AID 1345561; call rule not given here;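 also: 100% = enzyme without compound and 0% = no enzyme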). To be noted: purified IucA enzyme assay, absorbance (OD) read-out; stronger effect = lower value;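 tested at 8 µM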.
Test [3] in a line: sensitizers of A549 cells to miR-34 induction, primary screen, imaging, A549 dox-inducible miR-34, nuclei and caspase counts (AID 1347080;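 active = compounds whose cell count with miR-34 switched on is under 0.7 times the count with it off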). To be noted: A549 miR-34 inducible, Hoechst nuclei count, 48 h.
Test [4] can be described thus: viability rescue of complex I mutant cybrids, primary screen, cell-based, galactose medium, ATP luminescence (AID 1645843;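 active = z-score of at least 1.8 in each of two replicates, scored against plate mean and spread of sample wells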;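 also: positive z means more ATP and so rescue of galactose-driven cybrid death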). To be noted: complex I mutant cybrid cells, 72 h, stronger effect = higher value.
The nature of test [5]: growth inhibition of DIPG glioma cells, dose response, cell-based, SU-DIPG-XVII, MIPE5.0, CellTiter-Glo, qHTS (AID 1347060).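 As to AC50: cells exposed to compound for 48 hours before viability readout.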 To be noted: SU-DIPG-XVII viability, CellTiter-Glo ATP luminescence. Background: ATP-based viability assays read luminescence as a measure of living cells.
The nature of test [6]: growth inhibition of DIPG glioma cells, dose response, cell-based, SU-DIPG-XIII, MIPE4.0, CellTiter-Glo, qHTS (AID 1347061; cut-off not given, nearly all actives have AC50 up to about 37 µM;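 also: cells exposed to compound for 48 hours before readout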). To be noted: SU-DIPG-XIII viability, CellTiter-Glo ATP luminescence.
Test [7] can be described thus: growth inhibition of DIPG glioma cells, dose response, cell-based, JHH-DIPG-1, MIPE4.0, CellTiter-Glo, qHTS (AID 1347062; cut-off not given, nearly all actives have AC50 up to about 27 µM;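 as to AC50: cells exposed to compound for two days before readout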). To be noted: JHH-DIPG-1 viability, CellTiter-Glo ATP luminescence.
A short description of test [8]: growth inhibition of DIPG glioma cells, dose response, cell-based, SU-DIPG-IV, MIPE4.0, CellTiter-Glo, qHTS (AID 1347063; cut-off not given, nearly all actives have AC50 up to about 30 µM;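 also: compound exposure lasted 48 hours before the viability readout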). The following applies: SU-DIPG-IV viability, CellTiter-Glo ATP luminescence.
Test [9] is described as follows: growth inhibition of DIPG glioma cells, dose response, cell-based, SU-DIPG-XIII, MIPE5.0, CellTiter-Glo, qHTS (AID 1347064; cut-off not given, nearly all actives have AC50 up to about 23 µM;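 as to AC50: cells exposed to compound for 48 hours before the viability read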). To be noted: SU-DIPG-XIII viability, CellTiter-Glo ATP luminescence.
A short description of test [10]: viability loss in pontine glioma line – cell-based, SU-DIPG-XXV, MIPE5.0, CellTiter-Glo, qHTS, dose response (AID 1347065).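 Also: cells exposed to compound for 48 hours before ATP readout.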 The following applies: CellTiter-Glo ATP luminescence.
A short description of test [11]: SU-DIPG-VI glioma cell viability, MIPE4.0 library, CellTiter-Glo luminescence, qHTS (AID 1347066; cut-off not given, nearly all actives have AC50 up to about 30 µM;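 also: cells exposed to compound for 48 hours before readout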). The following applies: CellTiter-Glo ATP luminescence.
Test [12] in a line: JHH-DIPG-1 glioma cell viability, MIPE5.0 library, CellTiter-Glo luminescence, qHTS (AID 1347067).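 Also: cells exposed to compound for 48 hours before readout.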 To be noted: JHH-DIPG-1 glioma viability, CellTiter-Glo ATP luminescence.
A short description of test [13]: SU-DIPG-XXV glioma cell viability, MIPE5.0 library, qHTS (AID 1347068; cut-off not given, nearly all actives have IC50 up to about 30 µM;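 as to IC50: cells exposed to compound for 48 hours before viability readout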).
Setting [14] is: stronger effect = lower value, cell number ratio, induced over uninduced.
[15] abbreviates: measured here: relative caspase fold change +Dox/-Dox.
[16] abbreviates: measured here: total cells with miR-34 induction, stronger effect = lower value.
Setting [17] is: measured here: total cells without miR-34 induction.

Consider `Nc1[nH]nc2nc3ccccc3nc12`, for which the parasite load remaining in [1] was 38.7% (inactive). Besides, the viability in [1] stood at 97.8%. Also, in test [2], the remaining activity is 110% (inactive). The fold change in test [3] (setting [14]) is 0.889 (inactive); in [3] (setting [15]), 0.743. For the same compound, the values for the cell count in test [3] (setting [16]) and in [3] (setting [17]) were 7860 and 8840, respectively. In test [4], the z-score was -0.17 (inactive).

In the case of `Cc1c(CN2CCN(C(=O)[C@H](C)O)CC2)sc2c(N3CCOCC3)nc(-c3cnc(N)nc3)nc12`, the concentration at half-maximal activity (AC50) is 590 nM (active) in test [5]; 1870 nM (active) in [6]; 1870 nM (active) in test [7]; 41.8 nM (active) in test [8]; 590 nM (active) in test [9]; 209 nM (active) in test [10]. Moreover, the AC50 is 935 nM (active) in test [11] and 372 nM (active) in test [12]. Further, the IC50 in [13] is 934 nM (active).

For the compound `O=C(c1ccc(F)c(F)c1Nc1ccc(I)cc1F)N1CC(O)([C@@H]2CCCCN2)C1`, the AC50 in test [5] is 332 nM (active); in [6], 418 nM (active); in [7] it was 332 nM (active); in test [8], 5900 nM (active); in test [9], 372 nM (active); in test [10], 525 nM (active).

`CN(C(=O)CNC(=O)/C=C/c1cccc(Cl)c1)C1CCS(=O)(=O)CC1`: in [5], the AC50 was 1050 nM (active).

Regarding `CCN(CC)CCCCN1c2ccccc2Oc2ccc(Cl)cc21`, the parasite load remaining in test [1] is 45.6% (inactive). In test [1], the viability is 112%. The remaining activity in test [2] is 88.2% (inactive). The fold change in test [3] (setting [14]) is 1.24 (inactive); in test [3] (setting [15]), 0.706. Besides, the cell count was determined as 276 in test [3] (setting [16]) and 224 in test [3] (setting [17]). In addition, the z-score in [4] was -0.7 (inactive).

`CN(C)C(=O)n1nnnc1Cc1ccc(-c2ccccc2)cc1`: the remaining activity in test [2] is 82% (inactive). Further, the fold change was 1.31 (inactive) in [3] (setting [14]) and 1.05 in test [3] (setting [15]). For the same compound, the cell count in test [3] (setting [16]) was found to be 1840; in test [3] (setting [17]), 1400. The z-score in test [4] is -0.57 (inactive).

Turning to `CCOc1cc2c(c(F)c1OCC)C(=N)N(CC(=O)c1cc(N3CCOCC3)c(OC)c(C(C)(C)C)c1)C2`, the AC50 is 26300 nM (active) in test [5]; 2350 nM (active) in test [6]; 23500 nM (active) in [7]; 16600 nM (active) in test [8]; 29500 nM (active) in test [9]; 23500 nM (active) in [10]. Moreover, the AC50 in test [11] was 16600 nM (active); in test [12] it was 20900 nM (active).

With `C[C@H](O)[C@@H]1C(=O)N2C(C(=O)O)=C(S[C@@H]3CN[C@H](CNS(N)(=O)=O)C3)[C@@H](C)[C@@H]12`, the outcome in [5], in test [6], in test [7], in [8], in [9] and in [10] was inactive. Further, the compound was called inactive in test [11], in [12] and in test [13].

On to `COc1ccc(OC)c2c(=S)c3ccccc3[nH]c12`, for which the parasite load remaining in test [1] is 32.4% (inactive). For the same compound, in [1], the viability was determined as 149%. Besides, in test [2], the remaining activity is 86.6% (inactive). The fold change was 0.958 (inactive) in test [3] (setting [14]) and 1.3 in test [3] (setting [15]). Moreover, the cell count was determined as 8120 in test [3] (setting [16]) and 8480 in test [3] (setting [17]). Moreover, in test [4], the z-score is 0.325 (inactive).

In the case of `CN(C)c1ccc2cc(C(=O)N[C@@H](CCCN=C(N)CCl)C(=O)NCc3ccccc3)ccc2c1`, the AC50 in [5] was 8330 nM (active); in test [6] it was 16600 nM (active); in [7] it was 13200 nM (active); in test [8] it was 7430 nM (active); in [9], 2630 nM (active); in [10] it was 9340 nM (active). For the same compound, the figures for the AC50 in [11] and in [12] were 16600 nM (active) and 8330 nM (active), respectively.

One may read the viability as a read-out of living cells in per cent, often relative to untreated cells. The remaining activity is the signal under treatment as a percentage of the control signal. By AC50 is commonly meant the concentration giving half of the maximal activity seen. A word on the IC50: it is the midpoint of a concentration-inhibition curve.
